Consider 14 compounds from PubChem BioAssay.

A short description of assay [1]: inhibitors of TNFa-induced NFkB p65 translocation, primary screen, imaging, HUVEC, MLSMR starter and 10KST1 sets (AID 438;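 active = inhibition above 20% together with a positive visual image hit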;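 also: compound added about 3h40 before a 20 min TNFalpha stimulation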;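 as to inhibition: signal is the nuclear over cytoplasmic p65 intensity ratio per well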). Conditions: HUVEC TNFa-induced p65 nuclear translocation; cell count: measured here: nuclei count (cytotoxicity indicator), at 2.08 µM; inhibition: at 2 µM, stronger effect = higher value, 0% TNFa-plus-vehicle, 100% no-TNFa wells.
A short description of assay [2]: inhibitors of mutant huntingtin aggregation, primary screen, imaging, exon1htt(103Q)mCFP cells, high-content imaging (AID 483;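 active = visual image review flags a hit and inhibition of aggregation exceeds 20%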;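 also: compound exposure lasted 3 days before fixation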;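 as to nuclei count: percent of the per-plate median nuclei count of sample wells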). The conditions noted are these: exon1htt(103Q)mCFP cell line, aggregate imaging, at 2 µM; inhibition of aggregation: stronger effect = higher value; nuclei count: measured here: cell count, toxicity.
Assay [3] can be described thus: inhibitors of E-selectin induction by TNFa, primary screen, imaging, HUVEC, immunofluorescence, MLSMR starter and 10KST1 sets (AID 487;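 active = visually confirmed hit in the image check and inhibition above 20%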;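 as to inhibition: signal is fraction of cell area covered by stained E-selectin grains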;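 as to nuclei count: 100% = median nuclei count of all wells on the same plate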). Conditions: HUVEC TNFalpha-induced E-selectin immunofluorescence imaging, at 2 µM; inhibition: stronger effect = higher value; nuclei count: measured here: cell number, toxicity.
Assay [4] concerns the target Voltage-gated potassium channel subunit beta-2 (Rattus norvegicus) (UniProt P62483). The assay is described as follows: KvBeta enzyme negative modulators, primary screen, biochemical, NADPH fluorescence (AID 622;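 active = fluorescence slope higher than the sample average by over 3 SD, cut at about -0.22 in these data, passing the limit was not always enough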;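 also: slope of raw intensity against log time taken from 70 to 1610 s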). Conditions: recombinant KvBeta, 4-cyanobenzaldehyde reduction, at 10 µM, stronger effect = higher value.
For assay [5] the target is unchanged. The assay can be described thus: KvBeta positive modulators, primary screen, biochemical, NADPH fluorescence (AID 623;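 active = NADPH fluorescence slope more negative than the mean of all samples by about 3 SD, 99.7% confidence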;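 also: fluorescence intensity change per second fitted from 20 to 320 s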). The conditions noted are these: Recombinant KvBeta, NADPH fluorescence decrease slope, 10 min; at 10 µM; stronger effect = lower value.
The target of assay [6] is Alpha-2C adrenergic receptor (Homo sapiens) (UniProt P18825). The assay is described as follows: modulators of alpha2C/GIRK thallium flux, primary screen, cell-based, HEK293 alpha2C/GIRK1/2 (AID 624;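 active = fluorescence slope after compound addition differing from the mean of all screened samples at 99.7% confidence, in either direction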;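 also: slope of fluorescence ratio to pre-addition baseline per second over 15 to 24 s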). The conditions noted are these: thallium flux BTC fluorescence, at 10 µM, actives lie on both sides.
Chain of Alpha-2C adrenergic receptor (Homo sapiens) (P18825 whole entry, looked up): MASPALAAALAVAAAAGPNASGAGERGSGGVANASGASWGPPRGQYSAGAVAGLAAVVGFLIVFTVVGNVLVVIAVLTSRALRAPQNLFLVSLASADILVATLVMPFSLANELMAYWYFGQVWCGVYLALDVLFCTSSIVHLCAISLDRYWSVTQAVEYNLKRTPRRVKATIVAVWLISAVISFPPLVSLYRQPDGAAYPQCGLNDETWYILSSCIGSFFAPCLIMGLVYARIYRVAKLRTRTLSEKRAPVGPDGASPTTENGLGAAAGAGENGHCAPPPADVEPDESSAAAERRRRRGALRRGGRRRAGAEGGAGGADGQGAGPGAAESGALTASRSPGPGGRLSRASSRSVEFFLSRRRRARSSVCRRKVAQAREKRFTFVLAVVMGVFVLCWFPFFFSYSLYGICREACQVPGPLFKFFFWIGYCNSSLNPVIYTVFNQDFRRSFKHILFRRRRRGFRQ
Assay [7] can be described thus: inhibitors of Sendai virus-induced IRF3 signaling, primary screen, TLR/RLR signaling modifier project, cell-based, Sendai virus stimulus, luciferase, 10K MLSCN set (AID 602276).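 Also: firefly luciferase from ISG56 promoter only with Renilla not read in this screen; 0% = Sendai virus plus DMSO and 100% = medium plus DMSO without virus.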 Conditions: HEK293 RL24 IRF3 luciferase reporter, at 10 µM, stronger effect = higher value.
Assay [8] is described as follows: inhibitors of poly I:C-induced TLR3 signaling, primary screen, cell-based, poly I:C stimulus, luciferase, 10K MLSCN set (AID 602277;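 active = inhibition of the reporter signal at or above 50%; inactive = inhibition below 50%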). The conditions noted are these: HEK293-TLR3 RL24 IRF3 luciferase reporter, at 10 µM, stronger effect = higher value.

Active and inactive are the calls of the source.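 The calls were made as follows, unless noted: active = inhibition at or above 50% at 10 µM; inactive = inhibition below 50%.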

Chain of Voltage-gated potassium channel subunit beta-2 (Rattus norvegicus) (P62483 whole entry, looked up): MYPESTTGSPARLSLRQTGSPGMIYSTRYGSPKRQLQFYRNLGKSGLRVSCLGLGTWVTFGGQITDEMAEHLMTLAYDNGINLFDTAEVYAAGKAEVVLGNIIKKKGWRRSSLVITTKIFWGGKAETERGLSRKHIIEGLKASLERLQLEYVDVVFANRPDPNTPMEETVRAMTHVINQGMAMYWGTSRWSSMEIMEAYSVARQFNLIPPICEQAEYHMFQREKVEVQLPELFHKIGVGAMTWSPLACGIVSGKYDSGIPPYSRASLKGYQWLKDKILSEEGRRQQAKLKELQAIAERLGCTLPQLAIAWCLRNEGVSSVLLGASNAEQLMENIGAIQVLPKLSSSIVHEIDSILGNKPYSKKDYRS

Turning to `Clc1ccc(Nc2ncnc3c2cnn3-c2ccccc2)cc1`, in assay [1], the cell count turned out to be 703. The inhibition in assay [1] is 0% (inactive); in assay [3], -14.4% (inactive); in assay [7] it was -24% (inactive); in assay [8], -67.8% (inactive). Also, in assay [2], the inhibition of aggregation is 19% (inactive). The nuclei count in assay [2] amounted to 95.2%; in assay [3], 105%. The fluorescence slope in assay [4] was -0.496 (inactive). Besides, the NADPH fluorescence slope in assay [5] is -1.9e-05 (inactive). The slope in assay [6] was 0.0059 (inactive).

With `CCOC(=O)C1CCCn2c1nc1sc3c(c1c2=O)CCCC3` (centres undefined), the cell count in assay [1] came to 457. The inhibition is 3.7% (inactive) in assay [1], -114% (inactive) in assay [3], -24.3% (inactive) in assay [7] and -20.3% (inactive) in assay [8]. For the same compound, the inhibition of aggregation in assay [2] is -6% (inactive). Besides, the nuclei count came to 110% in assay [2] and 115% in assay [3]. Besides, the fluorescence slope in assay [4] was -0.435 (inactive). Moreover, the NADPH fluorescence slope in assay [5] is 9.6e-06 (inactive). The slope in assay [6] was 0.00445 (inactive).

As for `Cc1ccc(-n2nnnc2SCC(=O)c2cc(C)n(CC3CCCO3)c2C)cc1` (centres undefined), the cell count in assay [1] was found to be 452. For the same compound, the inhibition in assay [1] is 6.3% (inactive); in assay [3], -52.2% (inactive); in assay [7] it was 15.1% (inactive); in assay [8], -0.555% (inactive). For the same compound, the inhibition of aggregation in assay [2] was -11.9% (inactive). The figures for the nuclei count in assay [2] and in assay [3] were 102% and 121%, respectively. Moreover, the fluorescence slope in assay [4] is -0.437 (inactive). Also, the NADPH fluorescence slope in assay [5] was 3.2e-05 (inactive). Also, the slope in assay [6] was 0.00567 (inactive).

For the compound `CCOc1ccc2nc(NC(=O)CSc3nc4ccccc4c(=O)n3Cc3ccco3)sc2c1`, the cell count in assay [1] stood at 654. In addition, the inhibition was -6.1% (inactive) in assay [1], -65.7% (inactive) in assay [3], 15.6% (inactive) in assay [7] and 10% (inactive) in assay [8]. Also, the inhibition of aggregation in assay [2] is -5.6% (inactive). Also, the nuclei count in assay [2] was determined as 115%; in assay [3], 132%. In addition, the fluorescence slope in assay [4] was -0.413 (inactive). Further, the NADPH fluorescence slope in assay [5] was 9.6e-06 (inactive). Moreover, in assay [6], the slope was 0.00934 (active).

In the case of `FC(F)(F)c1nnc2sc(-c3cccs3)nn12`, in assay [1], the cell count is 382. In addition, the inhibition in assay [1] was -4% (inactive); in assay [3] it was -28.5% (inactive); in assay [7] it was 10.9% (inactive); in assay [8], 11.3% (inactive). Also, in assay [2], the inhibition of aggregation was -16.2% (inactive). The nuclei count in assay [2] came to 84.9%; in assay [3] it was 96.5%. Further, the fluorescence slope in assay [4] was -0.567 (inactive). Moreover, the NADPH fluorescence slope in assay [5] was -4.5e-05 (inactive). The slope in assay [6] is 0.00576 (inactive).

For the compound `CCc1nnc(NC(=O)CSc2nnc3scc(-c4ccc(C)cc4)n23)s1`, the cell count in assay [1] is 684. The inhibition in assay [1] was -32.6% (inactive); in assay [3] it was -5.3% (inactive); in assay [7], 14.5% (inactive); in assay [8], 14.2% (inactive). Further, the inhibition of aggregation in assay [2] was 9.1% (inactive). Moreover, the nuclei count in assay [2] is 96.5%; in assay [3], 104%. Moreover, the fluorescence slope in assay [4] is -0.504 (inactive). Moreover, the NADPH fluorescence slope in assay [5] is -0.000345 (inactive). Moreover, the slope in assay [6] is 0.00638 (inactive).

Take `COc1ccc(OCC(O)Cn2c(Br)nc3c2c(=O)[nH]c(=O)n3C)cc1` (centres undefined): the cell count in assay [1] was found to be 221. The inhibition in assay [1] is 2.4% (inactive); in assay [3], -39.9% (inactive); in assay [7] it was 35% (inactive); in assay [8], 27.6% (inactive). Moreover, the inhibition of aggregation in assay [2] is 15.5% (inactive). The nuclei count in assay [2] was 74.9%; in assay [3], 155%. Also, the fluorescence slope in assay [4] was -0.6 (inactive). For the same compound, in assay [5], the NADPH fluorescence slope was -3.5e-05 (inactive). Also, in assay [6], the slope is 0.00397 (inactive).

For the compound `CCN1CCN(C(=O)C2CCN(C(=O)c3cc4sccc4n3CC)CC2)CC1`, the cell count in assay [1] is 642. Further, the inhibition is -12.2% (inactive) in assay [1], -25.4% (inactive) in assay [3], 12.4% (inactive) in assay [7] and 45.3% (inactive) in assay [8]. Also, the inhibition of aggregation in assay [2] is 4.1% (inactive). Moreover, the nuclei count in assay [2] was 85.3%; in assay [3], 115%. For the same compound, in assay [4], the fluorescence slope is -0.556 (inactive). Besides, the NADPH fluorescence slope in assay [5] is -4.1e-05 (inactive). The slope in assay [6] is 0.00649 (inactive).

On to `CCn1c(SCC(=O)c2ccc(C)cc2)nnc1-c1ccoc1C`, for which, in assay [1], the cell count is 446. For the same compound, the inhibition was -11.7% (inactive) in assay [1], -138% (inactive) in assay [3], -8.3% (inactive) in assay [7] and -36.4% (inactive) in assay [8]. For the same compound, the inhibition of aggregation in assay [2] is 3.7% (inactive). For the same compound, the nuclei count was 77.4% in assay [2] and 119% in assay [3]. Also, the fluorescence slope in assay [4] is -0.329 (inactive). In assay [5], the NADPH fluorescence slope was -6.6e-05 (inactive). Moreover, in assay [6], the slope is 0.00433 (inactive).

`CC(C)(C)SCCNC(=O)CSc1ccccc1`: the cell count in assay [1] was found to be 636. In addition, the inhibition in assay [1] was -11% (inactive); in assay [3] it was -42.9% (inactive); in assay [7], -20.5% (inactive); in assay [8], -23.4% (inactive). For the same compound, the inhibition of aggregation in assay [2] was 8.5% (inactive). The figures for the nuclei count in assay [2] and in assay [3] were 93% and 78.7%, respectively. Besides, in assay [4], the fluorescence slope was -0.586 (inactive). Also, in assay [5], the NADPH fluorescence slope was -2.1e-05 (inactive). For the same compound, the slope in assay [6] is 0.00555 (inactive).

Consider `COCCn1c(SCC(=O)N(C(C)C)C(C)C)nnc1-c1cc2ccccc2cc1O`, for which the cell count in assay [1] worked out at 362. The inhibition is 0% (inactive) in assay [1], -1% (inactive) in assay [3], 11.9% (inactive) in assay [7] and 20.1% (inactive) in assay [8]. Moreover, the inhibition of aggregation in assay [2] is 25.9% (inactive). In addition, the nuclei count in assay [2] came out at 88.5%; in assay [3] it was 97.7%. The fluorescence slope in assay [4] was -0.366 (inactive). Also, the NADPH fluorescence slope in assay [5] is 1.3e-05 (inactive). Moreover, the slope in assay [6] is 0.00457 (inactive).

`CC(=O)n1cc(-c2ccncc2)c2ccccc21`: the cell count in assay [1] was determined as 474. In addition, the inhibition in assay [1] is -5% (inactive); in assay [3] it was -74.9% (inactive); in assay [7], -5.39% (inactive); in assay [8], 11.5% (inactive). Moreover, the inhibition of aggregation in assay [2] is 22.9% (inactive). The nuclei count came to 69.3% in assay [2] and 106% in assay [3]. Further, the fluorescence slope in assay [4] is -0.57 (inactive). Also, the NADPH fluorescence slope in assay [5] was -1.3e-05 (inactive). The slope in assay [6] was 0.00696 (inactive).

For `c1ccc2c(c1)Cc1cc(CN3CCOCC3)ccc1-2`, in assay [1], the cell count amounted to 343. Also, the inhibition in assay [1] is -8% (inactive); in assay [3] it was -77.5% (inactive); in assay [7], -50.9% (inactive); in assay [8], -105% (inactive). Besides, the inhibition of aggregation in assay [2] is -2.2% (inactive). The values for the nuclei count in assay [2] and in assay [3] were 110% and 128%, respectively. Also, in assay [4], the fluorescence slope is -0.415 (inactive). Besides, the NADPH fluorescence slope in assay [5] was -8.5e-05 (inactive). Further, the slope in assay [6] is 0.00531 (inactive).

`Cc1cccc(NC(=O)Cn2c(=O)n(C)c3ccccc32)c1`: the cell count in assay [1] came to 350. Further, the inhibition in assay [1] is -3.7% (inactive); in assay [3], -17.7% (inactive); in assay [7], 9.53% (inactive); in assay [8], 9.37% (inactive). In addition, the inhibition of aggregation in assay [2] is 2.6% (inactive). Besides, the nuclei count in assay [2] and in assay [3] was 107% in each case. In addition, the fluorescence slope in assay [4] was -0.417 (inactive). Further, in assay [5], the NADPH fluorescence slope was 9.1e-06 (inactive). For the same compound, in assay [6], the slope was 0.011 (inactive).
